This note sets out measurements from PubChem BioAssay.

SMILES strings stand for the structures. For some assays here: Potency and affinity values are given separately. Results filed as inconclusive are left out. The source made the active and inactive calls.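 The calls were made as follows, unless noted: active = falling signal with fitted half-maximal potency no higher than twice the top valid tested dose; inconclusive = poor fit quality, or flat fit spanning -70% to -30%; inactive = potency over limit, rising signal, or flat fit inside 30%.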

Experiment [1] in a line: small molecules captured by biotinylated probe aFSTL3 – biochemical, small-molecule microarray, fluorescence 635/667, stem cell growth factor project, primary screen (AID 1064).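 Also: measures binding of the biotinylated anti-FSTL3 antibody to printed compounds.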 The conditions noted are these: higher = more signal.
Experiment [2] can be described thus: binders from COS7 lysate, DM2A8 probe, primary screen, torsin A project, cell lysate, small-molecule microarray, fluorescence 635/667 (AID 1065). The conditions noted are these: higher = more signal, COS7 lysate expressing mutant human TOR1A.
Experiment [3] is described as follows: small molecules captured by biotinylated probe aFGF2 – biochemical, small-molecule microarray, fluorescence 635/667, stem cell growth factor project, primary screen (AID 1067).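 Also: measures binding of biotinylated aFGF2 protein to printed compounds on slides; z-score merges feature fluorescence and signal-to-noise across triplicate slides.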 The conditions noted are these: higher = more signal.
Experiment [4] is described as follows: small molecules captured by biotinylated probe aFGF10 – biochemical, small-molecule microarray, fluorescence 635/667, stem cell growth factor project, primary screen (AID 1071).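 Also: score merges 667 nm spot intensity and signal to noise from triplicate slides.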 The conditions noted are these: higher = more signal.
In experiment [5] the target is Neurogenic locus notch homolog protein 2 (Homo sapiens) (UniProt Q04721). The experiment is described as follows: small molecules binding Notch2 protein – biochemical, small-molecule microarray, 635 nm fluorescence, stem cell growth factors, primary screen (AID 1073). The conditions noted are these: higher = more signal.
Neurogenic locus notch homolog protein 2 (Homo sapiens), sequence (Q04721 whole entry, looked up, canonical isoform): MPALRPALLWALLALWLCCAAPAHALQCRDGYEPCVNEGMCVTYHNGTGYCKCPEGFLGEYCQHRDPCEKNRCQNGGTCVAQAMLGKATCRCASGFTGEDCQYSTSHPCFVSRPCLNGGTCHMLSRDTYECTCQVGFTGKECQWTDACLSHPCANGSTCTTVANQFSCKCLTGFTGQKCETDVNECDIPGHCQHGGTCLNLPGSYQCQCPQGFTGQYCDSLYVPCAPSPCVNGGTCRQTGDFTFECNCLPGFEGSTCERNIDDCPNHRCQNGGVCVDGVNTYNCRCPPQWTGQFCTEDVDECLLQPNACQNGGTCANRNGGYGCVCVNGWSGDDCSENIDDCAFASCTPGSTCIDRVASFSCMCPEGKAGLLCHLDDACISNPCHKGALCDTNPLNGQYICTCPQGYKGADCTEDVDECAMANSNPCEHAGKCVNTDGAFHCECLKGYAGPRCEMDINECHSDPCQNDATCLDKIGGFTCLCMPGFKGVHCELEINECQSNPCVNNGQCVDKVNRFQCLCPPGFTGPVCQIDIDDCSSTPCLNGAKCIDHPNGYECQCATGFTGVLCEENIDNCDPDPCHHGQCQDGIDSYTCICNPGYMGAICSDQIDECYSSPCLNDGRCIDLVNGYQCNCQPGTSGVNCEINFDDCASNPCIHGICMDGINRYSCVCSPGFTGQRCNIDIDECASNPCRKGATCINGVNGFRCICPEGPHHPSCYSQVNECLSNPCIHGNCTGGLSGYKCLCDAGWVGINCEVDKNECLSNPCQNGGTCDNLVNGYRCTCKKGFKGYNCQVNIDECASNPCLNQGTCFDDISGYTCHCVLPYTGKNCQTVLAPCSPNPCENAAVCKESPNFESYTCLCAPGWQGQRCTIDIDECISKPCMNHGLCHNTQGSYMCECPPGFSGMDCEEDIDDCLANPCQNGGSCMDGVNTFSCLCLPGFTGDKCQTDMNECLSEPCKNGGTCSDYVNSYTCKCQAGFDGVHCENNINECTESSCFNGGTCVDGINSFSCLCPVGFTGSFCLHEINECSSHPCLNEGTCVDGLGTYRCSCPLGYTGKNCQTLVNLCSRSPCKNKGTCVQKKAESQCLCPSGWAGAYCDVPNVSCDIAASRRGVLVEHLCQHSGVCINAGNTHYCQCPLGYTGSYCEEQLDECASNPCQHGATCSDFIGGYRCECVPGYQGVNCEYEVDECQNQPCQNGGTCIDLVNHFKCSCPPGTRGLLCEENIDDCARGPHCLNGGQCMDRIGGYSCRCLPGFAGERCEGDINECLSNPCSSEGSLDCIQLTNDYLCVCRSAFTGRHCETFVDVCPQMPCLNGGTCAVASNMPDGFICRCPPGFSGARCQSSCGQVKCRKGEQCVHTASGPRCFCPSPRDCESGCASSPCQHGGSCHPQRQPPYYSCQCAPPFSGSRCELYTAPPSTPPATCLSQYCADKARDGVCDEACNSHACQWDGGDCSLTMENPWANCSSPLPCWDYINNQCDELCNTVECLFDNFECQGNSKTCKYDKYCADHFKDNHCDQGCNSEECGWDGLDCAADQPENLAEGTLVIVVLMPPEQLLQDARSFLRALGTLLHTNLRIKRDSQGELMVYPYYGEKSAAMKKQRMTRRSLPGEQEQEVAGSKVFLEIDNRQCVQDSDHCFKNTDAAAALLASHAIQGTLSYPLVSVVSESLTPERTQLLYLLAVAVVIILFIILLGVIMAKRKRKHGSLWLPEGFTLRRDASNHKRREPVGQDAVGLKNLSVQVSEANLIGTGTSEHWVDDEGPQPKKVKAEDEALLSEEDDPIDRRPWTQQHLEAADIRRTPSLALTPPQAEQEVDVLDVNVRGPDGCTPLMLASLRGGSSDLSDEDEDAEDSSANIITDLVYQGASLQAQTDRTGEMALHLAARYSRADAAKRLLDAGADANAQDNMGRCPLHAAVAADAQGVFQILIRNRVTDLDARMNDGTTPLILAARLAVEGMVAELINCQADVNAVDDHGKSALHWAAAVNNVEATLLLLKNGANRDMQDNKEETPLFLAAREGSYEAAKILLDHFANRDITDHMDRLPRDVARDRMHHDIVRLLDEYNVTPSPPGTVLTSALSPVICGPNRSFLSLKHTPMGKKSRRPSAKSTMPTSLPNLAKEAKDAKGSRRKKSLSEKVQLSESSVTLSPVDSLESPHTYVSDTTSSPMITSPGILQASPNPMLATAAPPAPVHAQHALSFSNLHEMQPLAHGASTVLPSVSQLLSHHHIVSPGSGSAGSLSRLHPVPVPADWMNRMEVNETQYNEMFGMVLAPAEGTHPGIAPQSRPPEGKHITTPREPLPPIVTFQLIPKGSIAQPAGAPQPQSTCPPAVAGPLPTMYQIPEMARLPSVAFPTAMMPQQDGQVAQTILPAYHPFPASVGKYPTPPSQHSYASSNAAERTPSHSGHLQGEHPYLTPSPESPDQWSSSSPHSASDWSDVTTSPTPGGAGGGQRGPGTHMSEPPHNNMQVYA
In experiment [6] the target is Pro-neuregulin-1, membrane-bound isoform (Homo sapiens) (UniProt Q02297). Nature of the experiment: small molecules binding neuregulin-1 protein – biochemical, small-molecule microarray, fluorescence 635/667, psychiatric disease protein project, primary screen (AID 1075).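 Also: score combines 667 nm spot fluorescence with signal to noise.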 The conditions noted are these: NRG1 binding, 635 nm fluorescence, higher = more signal.
Pro-neuregulin-1, membrane-bound isoform (Homo sapiens), sequence (Q02297 whole entry, looked up, the tested form may be a part, canonical isoform): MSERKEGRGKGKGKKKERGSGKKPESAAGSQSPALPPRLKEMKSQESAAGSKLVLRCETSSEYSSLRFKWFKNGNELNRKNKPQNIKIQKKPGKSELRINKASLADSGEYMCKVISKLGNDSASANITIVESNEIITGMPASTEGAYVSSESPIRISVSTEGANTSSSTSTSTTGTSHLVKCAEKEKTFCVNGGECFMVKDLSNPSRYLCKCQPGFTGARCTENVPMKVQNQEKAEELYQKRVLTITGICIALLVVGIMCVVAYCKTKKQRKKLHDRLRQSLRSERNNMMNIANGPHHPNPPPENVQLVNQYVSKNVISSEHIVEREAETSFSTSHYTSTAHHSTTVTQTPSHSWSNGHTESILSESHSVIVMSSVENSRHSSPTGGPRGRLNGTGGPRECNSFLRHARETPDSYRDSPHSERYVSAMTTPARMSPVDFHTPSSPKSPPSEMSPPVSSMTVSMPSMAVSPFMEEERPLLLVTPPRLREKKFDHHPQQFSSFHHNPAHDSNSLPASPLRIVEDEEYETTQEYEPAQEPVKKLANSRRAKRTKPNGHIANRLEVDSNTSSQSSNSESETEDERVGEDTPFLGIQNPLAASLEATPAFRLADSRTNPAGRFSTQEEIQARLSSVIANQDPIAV
The subject of experiment [7] is Neuregulin-1 EGF-like domain. Nature of the experiment: small molecules binding NRG1 EGF domain – biochemical, small-molecule microarray, 635 nm fluorescence, primary screen (AID 1081).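 Also: binding of the protein to compounds printed on small-molecule microarray slides.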 The conditions noted are these: higher = more signal.
Experiment [8] in a line: FRG1 expression reporter modulators in myotubes – cell-based, C2C12 myotubes, firefly/Renilla luciferase, luminescence, FRG1 inhibition for FSHD, primary screen (AID 1084). The conditions noted are these: FRG1 promoter luciferase, higher = more signal, called active from +8 up or from −8 down.
The nature of experiment [9]: small molecules captured by biotinylated probe aFST – biochemical, small-molecule microarray, fluorescence 635/667, stem cell growth factor project, primary screen (AID 1086).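 Also: score merges 667 nm fluorescence with signal-to-noise of each printed compound spot.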 The conditions noted are these: higher = more signal.
The nature of experiment [10]: binders of probe aHhip on microarray, primary screen, stem cell growth factor project, biochemical, small-molecule microarray, fluorescence 635/667 (AID 1087).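 Also: score merges spot fluorescence at 667nm with spot signal to noise ratio.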 The conditions noted are these: higher = more signal.
For experiment [11], the system named is PRMT1 (protein arginine N-methyltransferase 1). Nature of the experiment: small molecules binding arginine methyltransferase PRMT1 – biochemical, small-molecule microarray, 635 nm fluorescence, primary screen (AID 1088).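 Also: binding of Prmt1 protein to compounds spotted on small-molecule microarray slides.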 The conditions noted are these: higher = more signal.
Experiment [12] in a line: growth effects on S. cerevisiae YJM789 – YJM789 clinical isolate, OD600, 24 h, basal, primary screen (AID 1089).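 Also: growth of clinical yeast isolate S. cerevisiae YJM 789 seeded 1000 cells per well.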 The conditions noted are these: higher = more signal, called active from +8 up or from −8 down.
The nature of experiment [13]: S. pombe growth modifiers, basal conditions – strain 972, OD600, 24 h, no modulator, primary screen (AID 1090).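 Also: basal condition with compound alone and no growth modifier present.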 The conditions noted are these: S. pombe 972 growth, higher = more signal, called active from +8 up or from −8 down.
Experiment [14] can be described thus: budding yeast growth modifiers under rapamycin – strain BY4716, OD600, 96 h, primary screen (AID 1091). The conditions noted are these: S. cerevisiae BY4716 + rapamycin, higher = more signal, called active from +8 up or from −8 down.
Experiment [15] has as its target Torsin-1A-interacting protein 2 (Homo sapiens) (UniProt Q8NFQ8). Nature of the experiment: small molecules binding lysate-expressed LULL1 – cell lysate, human LULL1 lysate, 635/667 nm fluorescence, primary screen (AID 1092).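 Also: probe is lysate of COS7 cells overexpressing human LULL1; score merges per-feature 667 nm fluorescence with signal-to-noise.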 The conditions noted are these: small-molecule microarray, hLULL1 lysate binding, 635 nm fluorescence; higher = more signal.
A short description of experiment [16]: optical density change of DRC41 E. coli – strain DRC41, OD650, 24 h, E. coli filamentation project, primary screen (AID 1093).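 Also: MC1000 strain lacking acrAB efflux and sulA so SOS filamentation is blocked.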 The conditions noted are these: E. coli DRC41 growth, higher = more signal, called active from +8 up or from −8 down.
Experiment [17] in a line: fungal growth arrest, C. neoformans – Alamar Blue, cherry-picks, dose response (AID 686998). The conditions noted are these: Cryptococcus neoformans growth, 24 h; series mostly up to 35 µM. (The colour change of resazurin is a common sign of viable cells or microbes.)
Experiment [18] is described as follows: C. neoformans lysis by adenylate kinase leakage – AK release luminescence, cherry-picks, dose response (AID 687000;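 active = fitted dose curve reaches 40% lysis signal rise at or below the highest valid concentration tested for that sample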;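 also: luminescent detection of adenylate kinase leaking from lysed yeast; 0% = median neutral control signal and 100% = double that signal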). The conditions noted are these: 4 h, 100% = twice the neutral-control signal; series mostly up to 15 µM.
A short description of experiment [19]: viability loss in HepG2 hepatoma cells – cell-based, cherry-picks, set 2, cytotoxicity control, dose response (AID 687002;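 active = a dose-response fit showing signal loss, with half-maximal concentration no higher than twice the top tested dose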). The conditions noted are these: ATP luminescence (CellTiter-Glo), 48 h; series mostly up to 26 µM. (Cellular ATP, detected with luciferase, serves as a proxy for viable cell number.)

Torsin-1A-interacting protein 2 (Homo sapiens), sequence (Q8NFQ8 whole entry, looked up): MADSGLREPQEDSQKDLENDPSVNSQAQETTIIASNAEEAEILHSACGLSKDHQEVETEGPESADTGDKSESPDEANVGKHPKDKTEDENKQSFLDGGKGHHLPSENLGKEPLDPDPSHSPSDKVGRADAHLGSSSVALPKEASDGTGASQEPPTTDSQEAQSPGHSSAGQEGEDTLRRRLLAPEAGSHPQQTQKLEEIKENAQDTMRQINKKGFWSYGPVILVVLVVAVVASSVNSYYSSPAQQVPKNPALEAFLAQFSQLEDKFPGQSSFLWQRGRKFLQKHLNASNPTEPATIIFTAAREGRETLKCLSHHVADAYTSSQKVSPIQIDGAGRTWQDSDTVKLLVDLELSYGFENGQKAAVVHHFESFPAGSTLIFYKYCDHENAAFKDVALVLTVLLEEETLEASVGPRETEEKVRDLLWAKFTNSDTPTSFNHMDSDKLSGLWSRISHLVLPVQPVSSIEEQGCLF

For the compound `CO[C@H]1O[C@H](CO)[C@@H](OC(=O)Nc2ccccc2)[C@H](OC(=O)Nc2ccccc2-c2ccccc2)[C@@H]1OC(=O)Nc1ccccc1-c1ccccc1`, the composite z-score in [1] is -0.711; in [2], 0.606; in experiment [3] it was -0.0141; in [4] it was 0.901; in [5], 1.49; in [6], 1.7. Also, the composite z-score in experiment [7] was 1.31; in experiment [9] it was 0.325; in experiment [10] it was -0.0346; in [11], 1.53; in experiment [15], 3.13. The z-score in [8] was -0.979 (inactive); in experiment [12] it was 1.17 (inactive); in [13], -0.271 (inactive); in experiment [14], -0.471 (inactive); in [16], 1.36 (inactive).

In the case of `CN(C[C@H]1N[C@@H](CO)[C@H]1c1ccc(-c2cccc(F)c2)cc1)S(C)(=O)=O`, the outcome in experiment [17] and in experiment [18] was inactive.

With `COC(=O)C(CC#Cc1ccc2c(c1)[C@]1(C(=O)N2)[C@H](c2ccccc2OCCO)N2[C@H](c3ccccc3)[C@H](c3ccccc3)OC(=O)[C@H]2[C@@H]1C(=O)N1CCCCCCC1)C(=O)OC`, the composite z-score in experiment [1] came to 4; in [2], 2.62; in [3], 0.984; in [4], 1.28; in experiment [5], 1.54; in [6], 2.17. For the same compound, the composite z-score amounted to 0.982 in experiment [7]; 3.71 in experiment [9]; 2.52 in experiment [10]; 1.53 in experiment [11]; 4.89 in experiment [15]. In addition, the z-score in experiment [8] is 0.62 (inactive); in [12], 0.349 (inactive); in experiment [13], 0.958 (inactive); in experiment [14], 1.06 (inactive); in experiment [16] it was 1.83 (inactive).

For `O=C(NCC(F)(F)F)[C@@H]1c2ccccc2C(=O)N(C2Cc3ccccc3C2)[C@H]1c1ccc(CO)cc1`, the composite z-score in experiment [1] is 0.833; in experiment [2] it was -0.67; in experiment [3], -0.0487; in [4] it was -0.514; in experiment [5] it was -0.98; in experiment [6], -0.0643. For the same compound, the composite z-score was 0.0014 in [7]; -0.187 in experiment [9]; -0.353 in experiment [10]; -0.236 in experiment [11]; 0.492 in [15]. Moreover, the z-score in [8] was -0.827 (inactive); in experiment [12], -0.62 (inactive); in experiment [13] it was -1.06 (inactive); in [14] it was -0.501 (inactive); in [16] it was 2.12 (inactive).

With `C=C(C(=O)CC[C@@H](OC(C)=O)c1ccccc1OCCO)C(C)C`, the composite z-score in experiment [1] is -0.354; in [2], -0.363; in experiment [3] it was -0.133; in [4], 0.664; in experiment [5], -0.553; in experiment [6], -0.267. The composite z-score in [7] is -0.29; in experiment [9], -0.575; in experiment [10], -0.0994; in experiment [11], 0.526; in experiment [15], -0.0719. Moreover, the z-score in experiment [8] is -2.13 (inactive); in experiment [12], -6.28 (inactive); in experiment [13], -20.5 (active); in [14], -2.44 (inactive); in experiment [16], 1.27 (inactive).

As for `NCCCCCNC(=O)[C@H]1C[C@H]2C(=O)NCC(=O)N2[C@H]1c1ccc(O)cc1`, the composite z-score in experiment [1] is -0.136; in experiment [2], 2.22; in experiment [3] it was -0.113; in [4] it was 0.847; in [5], 0.775; in [6], 1.3. In addition, the composite z-score in experiment [7] stood at 1.22; in experiment [9], 0.106; in experiment [10], 0.154; in experiment [11] it was 1.55; in experiment [15], 2.16. The z-score in experiment [8] is 1.51 (inactive); in [12], 0.535 (inactive); in experiment [13], -1.08 (inactive); in [14], 1.11 (inactive); in experiment [16], 1.1 (inactive).

As for `[N-]=[N+]=NCc1ccccc1C[C@]1(C(=O)NCc2ccccc2)N=C(c2ccc(OCCCO)cc2)O[C@H]1c1ccccc1`, the composite z-score turned out to be 1.45 in [1]; 1.21 in experiment [2]; 0.135 in experiment [3]; 0.17 in experiment [4]; 1.15 in [5]; 0.994 in experiment [6]. Also, the composite z-score in [7] is 0.97; in experiment [9], 0.407; in experiment [10], -0.224; in experiment [11], 0.544; in [15] it was 2.47. In addition, the z-score in experiment [8] was -2.74 (inactive); in experiment [12] it was 2.2 (inactive); in [13], 2.85 (inactive); in [14], 35.5 (active); in [16], 1.85 (inactive).

In the case of `C=CCC(OC(C)=O)[C@@H]1[C@@H](N(Cc2cccc3ccccc23)C(=O)Cc2ccc(OC)cc2)c2cc(OCCCO)ccc2N1C(=O)Cc1ccc(OC)cc1` (some centres undefined), the composite z-score in experiment [1] was 0.163; in [2], 0.045; in experiment [3], -0.0396; in [4], -0.236; in experiment [5], -0.111; in [6] it was -0.0173. Moreover, the composite z-score was -0.832 in [7]; -0.0127 in experiment [9]; -0.113 in [10]; -0.59 in [11]; 0.0872 in experiment [15]. Besides, the z-score in experiment [8] is -0.781 (inactive); in experiment [12], 0.395 (inactive); in experiment [13] it was -1.38 (inactive); in [14], -0.275 (inactive); in experiment [16], 2.21 (inactive).

For the compound `CC(C)C(=C=CC[C@@H](O)c1ccc(CO)o1)CCO`, the composite z-score is -0.416 in experiment [1]; 0.443 in experiment [2]; 0.007 in experiment [3]; 0.768 in experiment [4]; -0.298 in [5]; 0.632 in experiment [6]. Also, the composite z-score in experiment [7] is 1.19; in experiment [9], -0.304; in experiment [10], 0.065; in experiment [11] it was 0.821; in [15] it was 1.28. For the same compound, the z-score in [8] is 0.136 (inactive); in experiment [12], 1.15 (inactive); in experiment [13], -1.09 (inactive); in [14], -0.24 (inactive); in experiment [16], 1.17 (inactive).

Regarding `C[C@H]1CCCCO[C@H](CN(C)C(=O)Nc2ccc(F)cc2)[C@@H](C)CN([C@@H](C)CO)C(=O)c2cc(NS(=O)(=O)c3ccc(Cl)cc3)ccc2O1`, the outcome in [17], in experiment [18] and in [19] was inactive.

Regarding `CO[C@H]1O[C@H](CO)[C@@H](OC(=O)Nc2ccccc2)[C@H](OC(=O)Nc2ccc3c(c2)OCO3)[C@H]1OC(=O)Nc1ccc2c(c1)OCO2`, the composite z-score in experiment [1] turned out to be 0.381; in experiment [2] it was 0.45; in experiment [3], 0.128; in experiment [4] it was 0.7; in experiment [5] it was 1.29; in [6], 1.61. The composite z-score in [7] was 1.23; in [9] it was 0.29; in experiment [10] it was -0.175; in experiment [11] it was 1.56; in experiment [15] it was 2.8. Also, the z-score is 4.5 (inactive) in experiment [8]; 0.648 (inactive) in [12]; 0.494 (inactive) in experiment [13]; 2.28 (inactive) in experiment [14]; 2.75 (inactive) in [16].
